Source: PubChem BioAssay
Activity calls are given as the source filed them. Unless noted, no rule for the calls is given here.

Assays:
[1] = anti-His antibody binders, primary screen, artefact control for SMM control protein annotation, biochemical, small-molecule microarray, 635 nm fluorescence (AID 1128); details: anti-His Alexa647 antibody binding, higher = more signal;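 also: score merges feature fluorescence with signal-to-noise for each printed compound spot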
[2] = tested on: Human papillomavirus type 1a E7 protein (residues 1-88); assay: HPV1a E7 small-molecule binders, primary screen, biochemical, small-molecule microarray, residues 1-88, 635 nm (AID 1129); details: small-molecule microarray binding, fluorescence 635 nm; higher = more signal
[3] = biological target: Focal adhesion kinase 1 (Homo sapiens) (UniProt Q05397); assay: small-molecule microarray binders of FAK, primary screen, biochemical, 635/667 nm fluorescence, BSA, DTT (AID 1130); details: PTK2 binding, 635 nm fluorescence, higher = more signal;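 also: composite of spot emission at 667 nm and signal to noise over triplicate slides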
[4] = tested on: Fibrinogen (Alexa647-labelled); assay: fibrinogen binders on compound microarrays, profiling panel, artefact control for SMM control-protein annotation, biochemical, small-molecule microarray, 635/667 nm fluorescence (AID 1131); details: fibrinogen-A647 binding fluorescence, higher = more signal;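 also: z-score merges 667 nm fluorescence with per-spot signal-to-noise over triplicate slides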
[5] = biological target: Follistatin (Homo sapiens) (UniProt P19883); assay: follistatin binders on small-molecule microarrays, primary screen, biochemical, small-molecule microarray, 635/667 nm fluorescence (AID 1132); details: FST binding, 635 nm fluorescence, higher = more signal
[6] = biological target: Fibroblast growth factor 2 (Homo sapiens) (UniProt P09038); assay: FGF2 binders on small-molecule microarrays, primary screen, biochemical, small-molecule microarray, 635/667 nm fluorescence (AID 1133); details: small-molecule microarray binding, FGF2, fluorescence 635/667; higher = more signal
[7] = mitochondrial membrane potential change in A549 cells, profiling panel, cell-based, JC-1 fluorescence, basal, 24 h, 100 nL (AID 1138); details: higher = more signal;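 also: A549 lung adenocarcinoma cells under basal conditions with no added stimulus; test concentration not given here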
Lefty1 = Lefty1 binders on small-molecule microarrays, primary screen, biochemical, small-molecule microarray, 635/667 nm fluorescence (AID 1139); details: small-molecule microarray binding, fluorescence 635/667; higher = more signal
[8] = tested on: wheat germ agglutinin (Triticum aestivum), Alexa647-labelled; assay: wheat germ agglutinin binders on compound microarrays, profiling panel, artefact control for SMM control-protein annotation, biochemical, small-molecule microarray, 635/667 nm fluorescence (AID 1140); details: WGA-A647 binding, 635 nm fluorescence, higher = more signal;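 also: score merges 667 nm feature emission with signal to noise over triplicate slides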
[9] = biological target: Luciferin 4-monooxygenase (Photinus pyralis) (UniProt P08659); assay: firefly luciferase enzyme inhibitors, primary screen, biochemical, luminescence, purified enzyme, 2006 set (AID 1141); details: SteadyGlo luminescence, 30 min, higher = more signal, called active from +8 up or from −8 down;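 also: cell-free assay with purified firefly luciferase at 100 ng per well in PBS; test concentration not given here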
[10] = tested on: Wnt5a (protein binding on small-molecule microarray); assay: Wnt5a binders on small-molecule microarray, primary screen, biophysical, 635/667 nm fluorescence (AID 1142); details: 635 nm fluorescence, higher = more signal;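 also: fluorescence read at 667 nm with signal to noise per printed feature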
[11] = cell viability in Huh7 cells, primary screen, cytotoxicity control for HCV replication inhibitor project, CellTiter-Glo luminescence, basal, 48 h (AID 1143); details: Huh7 HCV replicon, higher = more signal, called active from +8 up or from −8 down;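 also: Huh7 hepatoma cells carrying a hepatitis C replication reporter with no stimulus; test concentration not given here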
[12] = P. aeruginosa biofilm formation inhibitors, primary screen, PAO1 strain, BacTiter-Glo luminescence, LB-PBS (AID 1144); details: 12 h, higher = more signal
[13] = CREB reporter modulators without forskolin, primary screen, cell-based, PC12, CRE-LacZ reporter, unstimulated (AID 1145); details: no forskolin, luminescence, 4.5 h, higher = more signal, called active from +8 up or from −8 down
[14] = CREB reporter modulators under forskolin, primary screen, cell-based, PC12, CRE-LacZ reporter, forskolin-stimulated (AID 1146); details: luminescence, 4.5 h, higher = more signal, called active from +8 up or from −8 down;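 also: PC12 cells with 6xCRE LacZ reporter stimulated by forskolin 10 µM; beta-galactosidase reporter signal reflecting CREB driven transcription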
[15] = biological target: Streptavidin (Streptomyces avidinii) (UniProt P22629); assay: streptavidin binders on small-molecule microarray, primary screen, artefact control for SMM compound annotation, biophysical, 635/667 nm fluorescence (AID 1147); details: streptavidin binding, higher = more signal;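 also: signal reflects streptavidin binding to arrayed compounds as a control protein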
[16] = small-molecule binders of probe aInhba, primary screen, biochemical, small-molecule microarray, 635/667 nm fluorescence (AID 1148); details: higher = more signal;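 also: score merges 667nm spot fluorescence with signal-to-noise for antibody binding to printed compounds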
Torsin-1A (Homo sapiens) [17] = biological target: Torsin-1A (Homo sapiens) (UniProt O14656); assay: torsin A binders from cell lysate, primary screen, small-molecule microarray, wild-type, 635/667 nm (AID 1149); details: COS7 hTOR1A-WT lysate, 635 nm fluorescence, higher = more signal
Torsin-1A (Homo sapiens) [18] = biological target: Torsin-1A (Homo sapiens) (UniProt O14656); assay: small-molecule binders of mutant TOR1A in lysate, primary screen, cell lysate, small-molecule microarray, COS7 lysate, 635/667 nm fluorescence (AID 1150); details: COS7 hTOR1A mutant lysate, 635 nm fluorescence, higher = more signal;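 also: score pools 667 nm emission and signal to noise measuring lysate protein binding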
[19] = tested on: Sonic hedgehog protein (Shh); assay: small-molecule binders of Shh protein, primary screen, biochemical, small-molecule microarray, 635/667 nm fluorescence (AID 1151); details: small-molecule microarray binding, 635 nm fluorescence; higher = more signal;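 also: Shh protein binding to compounds spotted on small-molecule microarray slides; score combines spot fluorescence intensity with signal-to-noise across triplicate slides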

Sequence of Focal adhesion kinase 1 (Homo sapiens) (Q05397 whole entry, looked up): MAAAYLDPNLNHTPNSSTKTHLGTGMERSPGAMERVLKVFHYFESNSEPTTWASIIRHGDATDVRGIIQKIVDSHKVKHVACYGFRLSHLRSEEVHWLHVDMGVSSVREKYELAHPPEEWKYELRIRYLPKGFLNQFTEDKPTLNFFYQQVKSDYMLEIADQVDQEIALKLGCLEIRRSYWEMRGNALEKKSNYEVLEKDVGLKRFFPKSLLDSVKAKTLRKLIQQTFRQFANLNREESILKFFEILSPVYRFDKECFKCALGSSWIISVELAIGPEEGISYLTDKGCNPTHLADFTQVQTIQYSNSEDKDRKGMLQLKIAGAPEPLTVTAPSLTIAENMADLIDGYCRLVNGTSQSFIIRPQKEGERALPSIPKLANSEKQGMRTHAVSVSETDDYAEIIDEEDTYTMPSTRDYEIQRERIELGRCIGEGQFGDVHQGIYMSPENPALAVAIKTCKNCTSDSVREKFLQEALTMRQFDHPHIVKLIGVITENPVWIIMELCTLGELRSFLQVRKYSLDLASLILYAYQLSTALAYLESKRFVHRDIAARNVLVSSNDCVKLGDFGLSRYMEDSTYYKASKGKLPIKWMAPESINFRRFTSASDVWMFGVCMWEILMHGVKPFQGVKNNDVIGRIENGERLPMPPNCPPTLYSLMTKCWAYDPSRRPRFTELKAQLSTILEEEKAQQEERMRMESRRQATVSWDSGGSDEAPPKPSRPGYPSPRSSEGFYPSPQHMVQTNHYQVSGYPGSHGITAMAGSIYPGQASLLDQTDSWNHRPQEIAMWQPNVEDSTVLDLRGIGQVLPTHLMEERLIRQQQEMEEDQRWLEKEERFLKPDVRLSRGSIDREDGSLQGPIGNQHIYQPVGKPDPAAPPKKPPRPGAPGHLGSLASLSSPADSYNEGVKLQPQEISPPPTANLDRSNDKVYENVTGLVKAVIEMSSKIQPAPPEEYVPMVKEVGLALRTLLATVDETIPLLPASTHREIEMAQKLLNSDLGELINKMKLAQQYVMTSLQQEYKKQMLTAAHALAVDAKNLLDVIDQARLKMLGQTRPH
Sequence of Follistatin (Homo sapiens) (P19883 whole entry, looked up): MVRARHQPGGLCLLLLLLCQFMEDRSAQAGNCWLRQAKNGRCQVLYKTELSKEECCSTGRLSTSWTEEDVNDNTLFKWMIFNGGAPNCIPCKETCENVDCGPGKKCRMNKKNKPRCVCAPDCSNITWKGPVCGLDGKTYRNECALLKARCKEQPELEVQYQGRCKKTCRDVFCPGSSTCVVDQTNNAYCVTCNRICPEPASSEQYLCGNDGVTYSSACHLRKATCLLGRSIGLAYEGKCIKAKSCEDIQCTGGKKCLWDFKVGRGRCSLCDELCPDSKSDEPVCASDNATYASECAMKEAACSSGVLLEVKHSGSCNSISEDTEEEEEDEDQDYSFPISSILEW
Sequence of Streptavidin (Streptomyces avidinii) (P22629 whole entry, looked up): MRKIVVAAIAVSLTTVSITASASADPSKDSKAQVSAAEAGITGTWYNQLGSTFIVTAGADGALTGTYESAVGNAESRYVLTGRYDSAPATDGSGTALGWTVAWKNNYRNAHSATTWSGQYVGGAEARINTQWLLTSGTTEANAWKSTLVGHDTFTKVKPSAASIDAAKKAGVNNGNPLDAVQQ
Sequence of Luciferin 4-monooxygenase (Photinus pyralis) (P08659 whole entry, looked up): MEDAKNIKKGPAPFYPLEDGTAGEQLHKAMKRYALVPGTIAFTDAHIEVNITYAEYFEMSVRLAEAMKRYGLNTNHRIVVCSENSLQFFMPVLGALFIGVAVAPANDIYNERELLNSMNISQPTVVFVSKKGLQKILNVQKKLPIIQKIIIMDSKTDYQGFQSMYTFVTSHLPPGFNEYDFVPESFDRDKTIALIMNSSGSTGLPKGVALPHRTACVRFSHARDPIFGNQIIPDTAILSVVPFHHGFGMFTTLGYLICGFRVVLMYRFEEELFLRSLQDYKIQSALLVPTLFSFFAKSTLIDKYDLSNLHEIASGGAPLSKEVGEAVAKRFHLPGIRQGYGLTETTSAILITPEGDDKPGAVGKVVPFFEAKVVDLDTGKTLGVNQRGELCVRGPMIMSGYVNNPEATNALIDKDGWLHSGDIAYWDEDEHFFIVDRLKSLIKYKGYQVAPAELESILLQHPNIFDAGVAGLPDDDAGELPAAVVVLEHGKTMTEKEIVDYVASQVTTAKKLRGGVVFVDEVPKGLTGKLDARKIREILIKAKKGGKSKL
Sequence of Torsin-1A (Homo sapiens) (O14656 whole entry, looked up): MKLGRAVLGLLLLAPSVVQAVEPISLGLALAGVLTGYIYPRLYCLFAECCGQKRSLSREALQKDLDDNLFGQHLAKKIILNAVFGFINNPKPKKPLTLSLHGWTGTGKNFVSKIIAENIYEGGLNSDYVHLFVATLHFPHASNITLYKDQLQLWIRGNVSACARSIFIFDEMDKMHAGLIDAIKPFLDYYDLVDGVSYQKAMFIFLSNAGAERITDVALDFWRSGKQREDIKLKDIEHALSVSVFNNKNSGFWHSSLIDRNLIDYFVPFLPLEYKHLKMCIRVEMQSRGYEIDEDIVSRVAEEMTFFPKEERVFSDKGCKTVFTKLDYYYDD
Sequence of Fibroblast growth factor 2 (Homo sapiens) (P09038 whole entry, looked up): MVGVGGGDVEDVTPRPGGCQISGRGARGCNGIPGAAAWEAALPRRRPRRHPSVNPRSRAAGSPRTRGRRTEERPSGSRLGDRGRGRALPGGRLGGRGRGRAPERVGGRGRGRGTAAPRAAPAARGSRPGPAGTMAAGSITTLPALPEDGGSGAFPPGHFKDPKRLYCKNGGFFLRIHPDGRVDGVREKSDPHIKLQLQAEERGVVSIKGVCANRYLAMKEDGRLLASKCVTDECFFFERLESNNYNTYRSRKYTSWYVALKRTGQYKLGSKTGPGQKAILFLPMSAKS

Row | Structure (SMILES) | composite z-score [1] | composite z-score [2] | composite z-score [3] | composite z-score [4] | composite z-score [5] | composite z-score [6] | z-score [7] | composite z-score (Lefty1) | composite z-score [8] | z-score [9] | composite z-score [10] | z-score [11] | z-score [12] | z-score [13] | z-score [14] | composite z-score [15] | composite z-score [16] | composite z-score (Torsin-1A (Homo sapiens) [17]) | composite z-score (Torsin-1A (Homo sapiens) [18]) | composite z-score [19]
1 | NCCCCCNC(=O)[C@@H]1C[C@@H]2C(=O)NCC(=O)N2[C@@H]1c1cccc(OCCO)c1 | 2.23 | 1.16 | 0.551 | 0.47 | 1.45 | 1.17 | -0.552 | 1.55 | 0.951 | -0.637 (inactive) | 0.468 | 0.267 (inactive) | 0.771 (inactive) | -0.667 (inactive) | -0.496 (inactive) | 0.519 | 0.188 | 0.666 | 0.59 | 1.29
2 | COc1ccccc1CN1C(=O)c2ccccc2[C@@]2(Cc3ccccc3N(CC(F)(F)F)C2=O)[C@@H]1c1ccc(CO)cc1 | -0.0478 | 0.232 | 0.205 | 0.049 | 0.666 | 0.731 | -0.0896 | 0.292 | -0.0716 | 0.962 (inactive) | 0.0586 | 0.338 (inactive) | 0.126 (inactive) | 1.24 (inactive) | -0.173 (inactive) | 0.276 | 0.173 | -0.116 | -0.33 | 0.53
3 | COc1cc(CO)cc(I)c1O[C@H]1C=C(C(=O)NCCO)C[C@@H](NCc2ccc(F)cc2)[C@@H]1O | -1 | 0.822 | -0.123 | 0.619 | 0.951 | 1.03 | 1.18 | 1.01 | 0.518 | -0.0701 (inactive) | 0.617 | -1.76 (inactive) | -0.613 (inactive) | 10 (active) | -1.05 (inactive) | -0.156 | -0.101 | 0.0626 | 0.0975 | 0.591
4 | C=CC[C@]1(C(=O)NCCN2CCOCC2)N=C(c2ccc(OCCCO)cc2)O[C@H]1c1ccccc1CN=[N+]=[N-] | 0.625 | 1.18 | -0.319 | 0.636 | 1.46 | 1.68 | 2.52 | 0.0118 | 1.03 | -1.37 (inactive) | 1.08 | -0.933 (inactive) | 0.81 (inactive) | 2.01 (inactive) | -0.784 (inactive) | -0.422 | -0.374 | 1.39 | 1.11 | 0.284
5 | COc1ccc([Si](C)(C)[C@@H]2[C@@H](CC(=O)N3Cc4ccccc4C[C@H]3CO)O[C@]3(C(=O)N(Cc4cccc(N5C(=O)c6cccc7cccc5c67)c4)c4ccccc43)[C@H]2C)cc1 | 0.846 | 0.956 | 0.434 | 0.883 | 1.35 | 1.62 | 0.129 | 0.937 | 0.423 | -0.347 (inactive) | 0.51 | -4.1 (inactive) | -0.194 (inactive) | 0.861 (inactive) | 0.838 (inactive) | 0.211 | 0.0091 | 0.786 | 0.535 | 1.19
6 | CC(C)OC(=O)C=C1C[C@@H](c2ccc(C(F)(F)F)cc2)O[C@@H](c2ccc(C(F)(F)F)cc2)O1 | 0.751 | 1.25 | 1.04 | 0.907 | -0.0691 | -0.46 | -0.0127 | -0.0747 | 1.21 | -0.478 (inactive) | -0.1 | -3.23 (inactive) | -1.17 (inactive) | -0.723 (inactive) | -0.163 (inactive) | -0.208 | -0.157 | 0.827 | 0.483 | -0.831
7 | O=C1NC(=O)C2C1C=CC(C(O)c1ccco1)N2Nc1ccccn1 (stereo not given) | -0.324 | -0.0286 | -0.429 | -0.17 | 0.292 | -0.127 | -0.109 | -0.042 | 0.325 | -1.42 (inactive) | 0.0477 | 0.829 (inactive) | 0.0748 (inactive) | -0.522 (inactive) | 0.413 (inactive) | -0.124 | -0.221 | 0.322 | 0.316 | 0.366
8 | O=C1O[C@H](c2ccccc2)[C@H](c2ccccc2)N2[C@H]1[C@@H](C(=O)Nc1nc3ccccc3s1)[C@]1(C(=O)Nc3ccc(C#CC4(O)CCCCCC4)cc31)[C@H]2c1ccccc1OCCO | 1.41 | 1.2 | 0.193 | 0.943 | 1.3 | 0.903 | -2.19 | 1.16 | 0.742 | -0.62 (inactive) | 0.731 | -4.43 (inactive) | 0.0608 (inactive) | 0.346 (inactive) | 0.0053 (inactive) | 0.612 | 0.27 | 0.602 | 0.597 | 1.32
9 | C[N+](C)(C)CCCC[C@@H]1NC(=O)[C@H]2C[C@@H](C(=O)NCCCCCCN)[C@@H](c3ccc(O)cc3)N2C1=O | 3.15 | 1.13 | 0.145 | 0.973 | 0.835 | 0.299 | 0.792 | -0.046 | 1.17 | -0.932 (inactive) | 0.408 | -0.548 (inactive) | 1.09 (inactive) | -0.528 (inactive) | -1.1 (inactive) | 0.859 | 0.108 | 0.774 | 0.545 | -0.117
10 | CN(C)C(=O)C1N=C(c2ccc(OCCCO)cc2)N(c2ccccc2)O1 (stereo not given) | 1.33 | 1.13 | 0.268 | 0.598 | 1.35 | 1.8 | 0.936 | 1.29 | 0.586 | -14.9 (active) | 1.15 | -1.17 (inactive) | 0.265 (inactive) | 0.0451 (inactive) | -0.102 (inactive) | -0.151 | 0.0658 | 1.19 | 1.56 | 2.03
